Source: PubChem
Gal4-VP16 FLuc – inhibits Gal4-VP16 luciferase reporter, ROR gamma counter-screen; Drosophila S2 Gal4-VP16 UAS-luciferase, luminescence, 20 h; Potency, µM (top dose mostly 53.6 µM), without a hit: at the top dose activity, negative = inhibition, most hits filed as inhibitors; 3.5% of 310,000 active; AID 2546;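 note: Gal4-VP16 expression switched on by copper sulfate through the metallothionein promoter; nearly all actives have a fitted effect of over 50% in size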
KinaseGlo FLuc – Kinase-Glo luciferase inhibition (counter-screen). Q27757. Kinase-Glo luciferase, ATP luminescence, 8 min. Potency, µM (series often up to 38.3 µM), inactives show at the highest dose activity change, negative = inhibition, usual class: inhibitors. 0.28% of 200,000 active. AID 1379; note: nearly all actives have a fitted effect of over 60% in size
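Compound is pinned into ATP-containing buffer (10 uM ATP, imidazole pH 7.2, 7 mM MgCl2). Kinase-Glo luciferase reagent is then added. Light output is recorded following an 8-min room-temperature incubation.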
RORgamma inh – ROR gamma (mouse) transcription inhibition; Drosophila S2 Gal4-RORgamma UAS-luciferase reporter, 20 h; AID 2551; P51450; Potency, µM (titrated, usually from 53.6 µM), for inactives: at the top dose activity change, negative = inhibition, actives largely listed as inhibitors; 5.4% of 310,000 active; note: nearly all actives have a fitted effect of over 60% in size
Target sequence (P51450 whole entry, looked up, the tested form may be a part): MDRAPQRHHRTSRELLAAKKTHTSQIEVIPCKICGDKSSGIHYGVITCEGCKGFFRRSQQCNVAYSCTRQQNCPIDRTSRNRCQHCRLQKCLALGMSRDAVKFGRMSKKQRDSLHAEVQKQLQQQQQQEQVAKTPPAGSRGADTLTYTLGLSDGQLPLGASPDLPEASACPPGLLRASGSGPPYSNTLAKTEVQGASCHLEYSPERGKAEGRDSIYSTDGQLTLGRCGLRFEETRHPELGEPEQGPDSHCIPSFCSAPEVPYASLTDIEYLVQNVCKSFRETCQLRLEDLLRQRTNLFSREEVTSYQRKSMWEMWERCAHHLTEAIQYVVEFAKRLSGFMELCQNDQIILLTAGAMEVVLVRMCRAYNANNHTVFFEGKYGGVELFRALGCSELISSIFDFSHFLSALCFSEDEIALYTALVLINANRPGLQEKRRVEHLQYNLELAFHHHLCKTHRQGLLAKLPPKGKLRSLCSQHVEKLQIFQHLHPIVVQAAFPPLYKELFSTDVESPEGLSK
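Luminescence from a UAS-regulated Photinus luciferase reporter in stably transfected Drosophila Schneider cells is measured; decreased signal marks ROR gamma inhibition. Fusion expression is induced by 700 uM copper sulfate for 20 hr.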
An asterisk follows results filed as active; u = inconclusive; x = no result given; [ ] = remark or other dose. The list is not random: actives were taken first. Their share in the collection is about 6.4%. Calls come from the whole dose curve; as a rule, active = well fitted curve in the direction sought with a large enough effect; inconclusive = small, poorly fitted or top-dose-only effect, or another doubt; inactive = no such curve, though single readings can be large; an effect the other way counts as inactive or inconclusive. % is set by controls: 0 for no effect and ±100 for the full control effect; potency is the fitted concentration of half-maximal effect.

SMILES | Gal4-VP16 FLuc | KinaseGlo FLuc | RORgamma inh
O=C(Nc1ccc(OC(F)(F)F)cc1)c1cnccn1 | -15% | x | u
Cc1cc(C)c(S(=O)(=O)N2CCOC2CNC(=O)C(=O)NCc2ccncc2)c(C)c1 (centres undefined) | 10% | x | -44%
O=S(=O)(NCc1ccccc1)c1ccc(-n2cccn2)cc1 | 2% | x | 19%
CC(=O)N1CCN(c2ccc(NC(=S)NC(=O)COc3ccc(C(C)(C)C)cc3)cc2)CC1 | u | 1% | 39%[10 µM]
COCCCN(C(=S)Nc1cc(C)cc(C)c1)C(C)c1ccncc1 (centres undefined) | u | -1% | 13µM*
Cc1ccccc1-n1c(-c2csc3ccccc23)n[nH]c1=S | u | -2% | 1.1µM*
CN1C(=O)/C(=C/c2ccc(OCc3ccccc3F)cc2)N(C)C1=S | -13% | x | 25%
CCOC(=O)Cc1csc(NC(=O)NC2(C(F)(F)F)Oc3ccc(Cl)cc3O2)n1 (centres undefined) | u | 2% | -5%
Cc1cc(C)cc(C(=O)Oc2cc(C)[nH]c(=O)c2[N+](=O)[O-])c1 | u | x | -34%
O=C(Nc1ccnn1C1CCN(Cc2cccc(O)c2)CC1)C1CCCC1 | -9% | x | -4%
CC1CCc2c(C(=O)Nc3ccc(N4CCOCC4)cc3)csc2C1 (centres undefined) | -27% | x | 15%
N#Cc1nc(Nc2ccccc2)nc(NC2CCCC2)n1 | -25% | x | x
Cc1cccc(Cn2cnc3c(sc4nc(C)cc(C)c43)c2=O)c1 | -16% | x | -14%
Cc1cccc(C)c1N1CCN(c2ccc3nnc(C(F)(F)F)n3n2)CC1 | 7% | -5% | -16%
CC1(C)CC(=O)C2=C(C1)NC(Nc1nc3ccccc3o1)=NC21CCCC1 | -8% | -5% | -15%
COc1ccccc1/C=C/C=C(\C#N)C(=O)NC(C)c1ccccc1 (centres undefined) | 4% | x | 11%
CCC(C)[C@H](NC(=O)[C@@H]1CSC2c3ccccc3C(=O)N21)C(=O)NCc1ccncc1 (some centres undefined) | -1% | x | -11%
CC1(C)CC2=C(CO1)C(=S)NC(c1ccccc1)N2CC1CCCO1 (centres undefined) | u | x | 16µM*
CCC(C)NC(=O)c1cc2c(=O)n3cccc(C)c3nc2s1 (centres undefined) | -14% | x | 9%
N/C(=N\OC(=O)c1cccs1)c1ccccc1 | u | 10µM* | 19%
COc1cc(OC)cc(C(=O)NCCC(=O)NCCc2ccc(OC)c(OC)c2)c1 | -2% | -3% | 5%
COc1cccc(/C=C/C(=O)N2CCN(S(=O)(=O)c3ccccc3)CC2)c1OC | 0% | x | u
CC(=O)Nc1ccc(CC(=O)NCCC(c2ccccc2)c2ccccc2)cc1 | 3% | x | -6%
CCOC(=O)N(C)c1ccc(C(O)(C(F)(F)F)C(F)(F)F)cc1 | -3% | -3% | 25%
O=C(NC(=S)NC1CCCCC1)c1ccccc1[N+](=O)[O-] | 5.6µM* | x | 5µM*
SMILES | Gal4-VP16 FLuc | KinaseGlo FLuc | RORgamma inh
COCC1CCCCN1C(=O)c1cc(COc2ccc3ncccc3c2)on1 (centres undefined) | 7.1µM* | x | -40%
O=C(CCNC(=O)N1CC(=O)Nc2ccccc21)Nc1cccc(Cl)c1 | -5% | x | 2%
CN1CCN(C(=O)c2ccc3c(=O)n(Cc4ccco4)c(=S)[nH]c3c2)CC1 | -3% | 1% | -6%
CC1=C/C(=N\NC(=O)c2ccc(O)cc2)CC1 | u | x | 13µM*
COc1cc(N(C)C)cc(CN(C)CCc2ccc([N+](=O)[O-])cc2)c1O | -2% | x | u
CCCc1nc(Nc2nc3ccccc3o2)nc(C)c1C(=O)OCC | u | -8% | 6.3µM*
CC1(C)Cc2c(sc3c2c(=O)n(-c2cccc(Cl)c2)c(=O)n3CC(N)=O)CO1 | 5% | x | -15%
C=C1C(=O)C=C2CN(C(=O)c3ccccc3)[C@@](Cc3ccc(OC)cc3)(C(=O)OC)[C@@H]12 | 0.71µM* | -5% | 4µM*
S=C1NC2(CCCCC2)Cc2ccccc21 | u | -1% | 1.1µM*
N#Cc1c(NC(=O)CSC2=NCCS2)sc2c1CCCC2 | 22% | -2% | u
CNC(=O)NC(=S)NC(=O)c1cccc(Cl)c1 | 9%[10 µM] | -1% | 14µM*
FC(F)Sc1ccc(NC(=S)N2CCN(c3ccccn3)CC2)cc1 | u | x | -30%
Nc1cccc(S(=O)(=O)O)c1 | 5% | x | 11%
C=CCN1C(=O)c2ccc(C(=O)N(C)CC(=O)Nc3cccc(F)c3)cc2C1=O | 2% | x | 18%
Cc1cccn2cc(COc3ccc(-c4ccccc4)cc3)nc12 | u | u | 13µM*
CCSc1ncc(Cl)c(C(=O)Nc2ccccc2OC)n1 | -1% | x | -44%
CC(/C=C/c1ccccc1)=N/NC(=O)c1cccc(Br)c1 | 3.5µM* | -4% | 2.2µM*
CCC(CC)c1nnc(NC(=O)C2COc3ccccc3O2)s1 (centres undefined) | -26% | 1% | 10µM*
COC(=O)C(C(=O)OC)C(Cc1cc(F)cc(F)c1F)NC=O (centres undefined) | -1% | -1% | -8%
CCc1nnc(NC(=O)CSc2nnc(COc3ccccc3C)o2)s1 | u | -1% | 11µM*
Cc1cc(-c2ccc(N=Nc3ccc4c(S(=O)(=O)O)cc(S(=O)(=O)O)c(N)c4c3O)c(C)c2)ccc1N=Nc1ccc2c(S(=O)(=O)O)cc(S(=O)(=O)O)c(N)c2c1O | u | 10µM* | u
O=C(O)CSc1ccc(N=C=S)cc1 | x | -4%[7.66 µM] | x
Cc1ccc(S(=O)(=O)N2C(=O)CCC2C(=O)O/N=C(\N)c2ccc([N+](=O)[O-])cc2)cc1 (centres undefined) | u | x | -22%
CCOC(=O)N1CCN(S(=O)(=O)N2CCCC(C(=O)NCCc3ccc(C)cc3)C2)CC1 (centres undefined) | -3% | x | 21%
C(=N\Nc1nc2ccccc2[nH]1)/C1CCCCC1 | u | -6% | 11µM*
SMILES | Gal4-VP16 FLuc | KinaseGlo FLuc | RORgamma inh
N#CC(C#N)=C1C=CC=CN1/C(=C\c1ccco1)C(=O)c1ccc(Cl)cc1 | 1.1µM* | 3% | 5µM*
COC(=O)CC1=COC2OCC3=CC[C@@H]1C32 (some centres undefined) | -1%[10 µM] | x | -9%[10 µM]
O=C(CSc1nncc2ccccc12)Nc1ccc(C(=O)O)cc1 | -6% | x | -14%
Nc1nonc1-n1nnc(C(=O)N/N=C/c2cccnc2)c1CSc1ccc(Cl)cc1 | -10% | x | 26%
COc1ccccc1CNC(=O)C1CC(c2ccccc2C(F)(F)F)=NO1 (centres undefined) | 13% | x | 28%
COc1ccc(/C=N/NC(=O)c2ccoc2C)cc1OC | 11% | -19% | 2%
O=[N+]([O-])c1cc(S(=O)(=O)N2CCCCCC2)ccc1F | 4.5µM* | -3% | 5.6µM*
Nc1nc(=O)c2[nH]cnc2n1O | x | -1%[7.66 µM] | x
Oc1ccc(NCc2cccc(OCc3ccccc3)c2)cc1 | u | 2% | 11µM*
CC(C)CCC(CC(C)O)c1n[nH]c(=S)n1-c1ccccc1 (centres undefined) | u | -2% | u
Cc1ccccc1OCc1n[nH]c(=S)n1-c1ccccc1 | 8.9µM* | 1% | 2.5µM*
C[C@H]1O[C@@H](n2cnc3c(N)ncnc32)C[C@@H]1OP(=O)(O)OP(=O)(O)OP(=O)(O)O | 4% | x | -15%
O=C(COC(=O)c1cn(-c2ccccc2)nc1-c1cccnc1)NC1CC1 | -1% | 2% | 9%
COc1cc(N=Nc2ccc3ccccc3c2)ccc1O | -29% | x | 13%[1.91 µM]
